BoNT-F LC inh – BoNT/F light chain protease inhibitors, primary screen, biochemical, flow cytometry, MLPCN library; Multiplex microsphere protease cleavage assay; inhibition, % at 10 µM; 0.22% of 360,000 active; AID 588497, 2011; in the data active means inhibition above about 35%, passing the limit was not always enough; inconclusive means no clear call, values can overlap the other calls; further: plate controls were buffer without enzyme for full effect and enzyme alone for no effect
CCHFV vOTU inh – CCHFV vOTU protease inhibitors, primary screen, biochemical, Pep-AMC substrate, fluorescence | Crimean-Congo hemorrhagic fever virus L polyprotein viral ovarian tumor (vOTU) protease … | inhibition, % at 11.5 µM | 0.55% of 370,000 active | AID 651958, 2012; in the data active means inhibition above about 30%; further: 0% = vehicle wells with enzyme and 100% = no enzyme wells
BoNT A protease – BoNT/A light chain protease inhibitors, primary screen, biochemical, flow cytometry, MLPCN library; multiplex microsphere protease substrate cleavage; 0.17% of 360,000 active; inhibition, % at 10 µM; AID 588499, 2011; Botulinum neurotoxin type A light chain protease (Clostridium botulinum A str. ATCC 3502); further: plate controls were buffer without enzyme for full effect and enzyme alone for no effect
3CLpro inhibitor – SARS-CoV 3CLpro protease inhibitors, primary screen, biochemical, quenched FRET; Replicase polyprotein 1ab (Severe acute respiratory syndrome coronavirus), P0C6X7; inhibition, % at 6 µM; 0.14% of 290,000 active; recombinant SARS-CoV 3CLpro, quenched FRET peptide cleavage; AID 1706, 2009; in the data active means inhibition above about 12%
Anthrax LF prot – Bacillus anthracis LF protease inhibitors, primary screen, biochemical, multiplex microsphere, MLPCN library | Lethal factor (Bacillus anthracis), P15917 | inhibition, % at 10 µM | multiplex microsphere protease cleavage assay | 0.12% of 360,000 active; further: plate controls were buffer without enzyme for full effect and enzyme alone for no effect
Target sequence (P15917 whole entry, looked up): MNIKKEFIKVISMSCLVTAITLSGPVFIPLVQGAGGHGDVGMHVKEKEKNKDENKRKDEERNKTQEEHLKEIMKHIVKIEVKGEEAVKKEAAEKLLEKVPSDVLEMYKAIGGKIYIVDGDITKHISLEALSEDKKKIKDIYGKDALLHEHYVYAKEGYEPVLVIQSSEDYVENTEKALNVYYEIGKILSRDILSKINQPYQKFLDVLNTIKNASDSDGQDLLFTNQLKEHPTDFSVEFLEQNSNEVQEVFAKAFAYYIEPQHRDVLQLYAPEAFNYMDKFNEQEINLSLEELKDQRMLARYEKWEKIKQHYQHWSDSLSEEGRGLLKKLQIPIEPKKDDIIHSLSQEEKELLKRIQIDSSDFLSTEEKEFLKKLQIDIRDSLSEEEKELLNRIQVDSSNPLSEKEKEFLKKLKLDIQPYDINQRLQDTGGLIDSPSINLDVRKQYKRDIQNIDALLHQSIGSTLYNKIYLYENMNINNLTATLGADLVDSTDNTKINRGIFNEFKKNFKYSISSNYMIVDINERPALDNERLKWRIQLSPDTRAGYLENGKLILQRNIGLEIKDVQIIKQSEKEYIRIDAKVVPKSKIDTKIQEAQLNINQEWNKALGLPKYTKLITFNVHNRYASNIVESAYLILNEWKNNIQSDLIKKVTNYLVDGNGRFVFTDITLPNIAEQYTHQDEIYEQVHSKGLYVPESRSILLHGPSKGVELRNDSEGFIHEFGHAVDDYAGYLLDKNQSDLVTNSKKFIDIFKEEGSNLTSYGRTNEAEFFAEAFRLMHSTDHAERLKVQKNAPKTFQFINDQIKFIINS
Bead autofluor – counter-screen for toxin protease inhibitors: compound fluorescence; compound autofluorescence counterscreen, microsphere flow cytometry; hits give high values; fluorescence intensity (test concentration not listed); 3.1% of 360,000 active; AID 624483; in the data active means fluorescence intensity above about 16000; inconclusive means no clear call, values can overlap the other calls
Active calls of the source: *; ? = inconclusive; . = no result shown. An excerpt weighted towards active compounds, which were near 3.9% of everything screened. Unless noted, no stated cut-off is given here; in the data, active means inhibition above about 30%; inconclusive means no clear call, values can overlap the other calls; inactive means below that.

SMILES	BoNT-F LC inh	CCHFV vOTU inh	BoNT A protease	3CLpro inhibitor	Anthrax LF prot	Bead autofluor
CCn1c(=O)cc(OCC(=O)NCc2cccnc2)c2ccccc21	-3	4	?	1	0	23271*
S=C(NCCCN1CCOCC1)N1CCN(c2cccc(Cl)c2)CC1	-17	5	-1	-1	-1	3363
COc1cccc(-c2noc(C3CCCN(C(=O)Cc4ccccc4)C3)n2)c1 (stereo not given)	0	7	0	1	0	20892*
CC(C)CCNC(=O)C(c1ccco1)N(Cc1ccc(F)cc1)C(=O)c1snc(C(N)=O)c1N (stereo not given)	-3	6	0	3	-5	19358*
O=C(NC12CC3CC(CC(C3)C1)C2)c1cncc(O)c1	-1	-6	1	2	0	20010*
Cc1cccc(C)c1OCCCCc1c(C)n[nH]c1C	-5	-7	0	-3	-8	22821*
COCc1[nH]nc2c1C(c1ccnc3ccccc13)C(C#N)=C(N)O2 (stereo not given)	0	2	0	0	-3	16149*
O=C(NC1CCCCCCC1)C1CCN(c2nc3ccccc3o2)CC1	-6	-2	-4	5	-3	17616*
Cc1ccc(S(=O)(=O)NC(=O)c2cccn2C)cc1	-1	-2	0	2	0	16326*
Oc1cc2c(cc1CN1CCN(c3ccccc3)CC1)CCC2	-42	-10	-3	3	-11	3386
O=C(c1ccco1)N1CCN(C(=O)C2CCN(S(=O)(=O)c3cccs3)CC2)CC1	6	-3	4	0	5	18565*
Cc1ccc2c(c1)N(CCC(=O)NCc1ccco1)C(=O)CO2	-5	5	-2	1	-1	22695*
CC(C(=O)NCC1CCCO1)N(C(=O)c1snc(C(N)=O)c1N)c1cccc(F)c1 (stereo not given)	-6	-21	-1	1	-7	9542
O=C(N1CCOCC1)N1CCN(Cc2ccccc2)CC1	13	-1	?	6	-12	16289*
CCC(CC)NC(=O)c1ccc2c(c1)OCCO2	-5	-6	-2	4	-1	23941*
COc1cccc(NC(=O)N(C)C[C@H]2OCc3cnnn3CCCC(=O)N([C@H](C)CO)C[C@@H]2C)c1	0	3	0	.	-3	3565
Cc1cccc(OCc2nnc(-c3ccc(F)cc3)o2)c1	1	14	0	.	4	3605
O=C(Oc1ccc(Cl)cc1)c1ccc(N2CCOCC2)c([N+](=O)[O-])c1	-3	4	0	-1	0	2498
Cc1cc(=O)[nH]c(S/C=C/c2ccccc2)n1	-3	-11	-2	-5	-2	20598*
Nc1c(S(=O)(=O)c2ccccc2)c2nc3ccccc3nc2n1/N=C/c1ccco1	-1	-21	?	0	0	19798*
O=C(Nc1ccc(O)cc1)c1ccc2c(c1)C(=O)N(Cc1ccco1)C2=O	-14	-6	-3	5	-1	2149
O=C(NCc1c(F)cccc1F)C1CCCN(c2ncccn2)C1 (stereo not given)	.	10	.	.	.	.
COCCn1c(=O)sc2ccccc2c1=O	-8	-13	1	-4	-3	3463
Nc1[nH]c(C(=O)c2ccccc2)c(-c2ccccc2[N+](=O)[O-])c1C(=O)NCCc1c[nH]c2ccccc12	.	25	.	.	.	.
CCOc1cc(-c2cc(-c3ccc(C)o3)nc(N)c2C#N)ccc1O	1	-1	0	1	-10	5195
SMILES	BoNT-F LC inh	CCHFV vOTU inh	BoNT A protease	3CLpro inhibitor	Anthrax LF prot	Bead autofluor
Cc1ccc(C(=O)CSc2nc3ccccc3c(=O)[nH]2)cc1	4	22	3	-3	-8	21593*
O=C(CSc1nnc2scc(-c3ccccc3)n12)NCC1CCCO1 (stereo not given)	-4	-7	-2	-6	1	21160*
c1ccc(COc2cccc(CNCc3cccnc3)c2)cc1	-14	-12	0	1	4	4931
COc1ccc(Cl)cc1NC(=O)NC(C)c1ccncc1 (stereo not given)	-4	9	-2	-4	0	17204*
COc1cc(C(=O)NC2=NCCS2)cc(OC)c1OC	2	-3	0	-8	2	4305
Cc1oc(-c2cccc(Cl)c2)nc1CN1CCC(C(=O)NCc2cccnc2)CC1	-2	1	1	2	-6	22980*
COc1ccc(S(=O)(=O)N(CCc2ccccc2)CC(=O)NCCCO)cc1	-18	2	-2	-5	-1	9981
COc1ccc(NS(=O)(=O)c2csc(C(=O)N3CCCC3)c2)c(OC)c1	-7	-4	1	0	4	5692
COCCCNC(=S)NNC(=O)c1cccnc1	-2	0	0	2	-2	20168*
O=C(ON=C1CCN(c2ccc([N+](=O)[O-])cc2)CC1)c1ccccc1	1	5	?	0	2	19501*
CCC(C)NS(=O)(=O)c1ccc(NC(=O)CNCc2cccs2)cc1 (stereo not given)	-9	-7	-4	.	13	4181
COc1ccccc1-n1c(C)nnc1SCC(N)=O	1	-7	1	0	3	22827*
Cc1ccc(-n2c(SCC(=O)Nc3ccc(OCc4ccccc4)cc3)nnc2-c2cnccn2)cc1	.	25	.	.	.	.
CCOc1cc(NC(=S)Nc2cccc(C)c2)c(OCC)cc1NC(=O)CC(C)C	-4	5	-1	1	-2	22828*
COC(=O)C1=CN(Cc2ccc(OC)cc2)C=C(C(=O)OC)C1c1cc(OC)c(OC)c(OC)c1	41*	.	-2	1	-2	3899
Cc1ccc(-n2c(COc3ccccc3)nnc2SCC(=O)Nc2ccccc2-c2ccccc2)cc1	.	12	.	.	.	.
CC(=O)OC[C@@H]1CN(Cc2ccccc2)C[C@H](n2cnc3c(NCc4ccc(F)cc4)ncnc32)O1	6	12	0	.	2	3644
COCCN1C(=O)/C(=C/c2ccc(N3CCCC3)cc2C)SC1=S	28	18	100*	-1	58*	18023*
Cc1ccc(C)c(NC(=S)N2CCC(N(C)CC3CCCO3)CC2)c1 (stereo not given)	-2	-3	0	-5	-2	10947
CCCCOc1ccc(CN2CCCCC2)cc1	-8	-10	-1	0	-2	12284
CC1CCCC(C)N1C(=O)CSc1ncccn1 (stereo not given)	-23	14	-1	-1	-7	3957
O=C(CCN1C(=O)c2ccc(Br)cc2C1=O)NC1CCCCC1	-4	-1	1	1	-4	5555
CCc1c(C)nc(N)n2c(SCC(=O)Nc3ccccc3OC)nnc12	-1	-18	-1	3	0	23325*
C=CCN1C(=O)C2(C(C(=O)OCC)=C(N)Oc3ccccc32)C2=C1CCCC2=O (stereo not given)	4	-9	0	1	-11	9223
